The results in this text go back to PubChem BioAssay.

The inhibition is the relative decrease from the control value, in per cent. A word on the viability: it is a read-out of living cells in per cent, often relative to untreated cells.

A short description of assay [1]: blockers of polyQ-driven CASP3 activation – cell-based (AID 1583). The note with it: polyglutamine-induced caspase-3 activation, cell assay; stronger effect = higher value;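 tested at 10 µM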.
The nature of assay [2]: yeast 75Q aggregation reduction – 75Q-TubU reporter (AID 1593). The note with it: Yeast 75Q polyglutamine aggregation reporter.
The nature of assay [3]: restoration of touch response, mutant HTT neurons – whole organism, C. elegans mechanosensory neurons, N-terminal huntingtin (AID 1599). To be noted: C. elegans polyQ-huntingtin mechanosensory neurons, stronger effect = higher value.
Assay [4] can be described thus: blockers of cytochrome c efflux from mitochondria – biochemical, purified mitochondria (AID 1603).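 Note: mouse liver mitochondria challenged with calcium chloride; signal normalized to the plate average as 100%.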 To be noted: stronger effect = lower value.
A short description of assay [5]: polyglutamine aggregate formation blockers (AID 1604). To be noted: polyglutamine-induced protein aggregation inhibition assay; stronger effect = higher value; tested at 2.5 µM.
Assay [6] in a line: glutamate transport activators, MN-1 cells, MN-1 cell line (AID 1612).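 Note: tested at 1 µM final; 0% = mean of DMSO vehicle wells on each plate; positive means more glutamate uptake than control and negative means less.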 The note with it: MN-1 motor neuron cells, stronger effect = higher value.
Assay [7] in a line: 75Q-TubH aggregate inhibition, S. cerevisiae, yeast (AID 1616). The note with it: S. cerevisiae 75Q-TubH polyglutamine aggregation suppression; stronger effect = higher value.
Assay [8] is described as follows: P. berghei load reduction in hepatocytes – cell-based, HepG2, luciferase luminescence, HepG2 viability, primary screen (AID 624349).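 Note: 100% = mean of DMSO negative control wells on the same plate.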 The note with it: P. berghei liver stage in HepG2, luciferase luminescence, concentration not given here; parasite load remaining: stronger effect = lower value; viability: measured here: HepG2 viability without parasites.
The nature of assay [9]: EMT-state selective cytotoxicity in co-culture – imaging, PC-3E GFP, TEM4-18 mCherry, primary screen (AID 1345086;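 active = compounds killing one labelled cell type while sparing the other, by normalised counts and ratio limits, not self-fluorescent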;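 for all read-outs here: cells exposed to compound for 72 h before imaging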;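 for red/green cell ratio (normalised): normalised mesenchymal count divided by normalised epithelial count so high means epithelial killing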). To be noted: PC-3E GFP / TEM4-18 mCherry co-culture, imaging cell counts, at 1 µM; for red/green cell ratio (normalised): actives lie on both sides, counts scaled to control wells, 1 = unselective.
The nature of assay [10]: viability loss with induced miR-34 in A549 – imaging, A549 dox-inducible miR-34, nuclei and caspase counts, primary screen (AID 1347080;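 active = compounds whose cell count with miR-34 switched on is under 0.7 times the count with it off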). The note with it: A549 miR-34 inducible, Hoechst nuclei count, 48 h.
Assay [11] can be described thus: galactose survival enhancers in mitochondrial complex I cybrids – cell-based, galactose medium, ATP luminescence, primary screen (AID 1645843;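 active = z-score of at least 1.8 in each of two replicates, scored against plate mean and spread of sample wells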;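 note: positive z means more ATP and so rescue of galactose-driven cybrid death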). To be noted: complex I mutant cybrid cells, 72 h, stronger effect = higher value.
Assay [12] can be described thus: GFP-Q80 aggregate reduction, neuronal-like cells, cell-based, NGF-treated PC12, GFPQ80 (AID 1614).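 Note: lower means fewer inclusions and 0 means no inclusions at all.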 The note with it: PC12 NGF-treated GFP-polyQ80 inclusion reduction.
The mark [13] stands for this setting: measured here: epithelial PC-3E GFP cell survival.
Setting [14] is: measured here: mesenchymal TEM4-18 mCherry cell survival.
Where [15] appears, read: stronger effect = lower value, cell number ratio, induced over uninduced.
Where [16] appears, read: measured here: relative caspase fold change +Dox/-Dox.
Setting [17] is: measured here: total cells with miR-34 induction, stronger effect = lower value.
The mark [18] stands for this setting: measured here: total cells without miR-34 induction.

“And” between values parts separate entries of the source, which are not always exact repeats. Equal entries are not always repeated. For some assays here: Measured potencies and affinities stand elsewhere. A structure can be active in one record and inactive in another. The source made the active and inactive calls. Cut-off read from the data, not from the text of the source, unless noted: active = parasite load remaining mostly below about 12% (no sharp cut-off); inactive = mostly above about 10%.

For the compound `C=C[C@H]1CN2CC[C@H]1C[C@@H]2[C@H](O)c1ccnc2ccc(OC)cc12`, in assay [1], the inhibition was -2.2%. Besides, the score in [2] came out at 1.5. The rescue above control in assay [3] is -7.29. Further, the cytochrome c release ratio in [4] was found to be 0.97. In assay [5], this compound had an inhibition of aggregation of 9.09%. Moreover, in assay [6], the glutamate uptake change is 13.1%. Moreover, the aggregation suppression score in assay [7] came out at 1.58. Further, in [8], the parasite load remaining was 68.2% (inactive) and 15.1% (active). Further, the viability in assay [8] was 72.3% and 81.3%. Further, the red/green cell ratio (normalised) in assay [9] is 1.16 (inactive). In addition, the normalised cell number is 1.05 in assay [9] (setting [13]) and 1.21 in [9] (setting [14]). The fold change is 0.948 (inactive) in assay [10] (setting [15]) and 2.86 in assay [10] (setting [16]). Besides, the cell count is 10900 in assay [10] (setting [17]) and 11500 in assay [10] (setting [18]).
As to `C[C@]12CCC3c4ccc(OS(=O)(=O)O)cc4CCC3C1CCC2=O` (some centres not stated), the parasite load remaining in assay [8] is 45.1% (inactive). Moreover, the viability in [8] turned out to be 102%. Moreover, the red/green cell ratio (normalised) in assay [9] was 0.91 (inactive). For the same compound, the normalised cell number in assay [9] (setting [13]) came out at 0.94; in [9] (setting [14]) it was 0.86. Moreover, the fold change in [10] (setting [15]) is 0.918 (inactive) and 0.865 (inactive); in assay [10] (setting [16]), 1.03 and 4.55. In addition, the cell count is 9150 and 11800 in [10] (setting [17]); 9970 and 13700 in [10] (setting [18]). Besides, in assay [11], the z-score was 0.9 (inactive).
In the case of `CCCCCC(=O)O[C@]1(C(C)=O)CCC2C3CCC4=CC(=O)CC[C@]4(C)C3CC[C@@]21C` (some centres not stated), in assay [1], the inhibition stood at 18.1%. For the same compound, the score in assay [2] was -0.83. The rescue above control in [3] is -3.14. Moreover, in assay [4], the cytochrome c release ratio was 0.32. The compound also came in with an inhibition of aggregation in assay [5] of 35%. In addition, the glutamate uptake change in [6] came to 9.62%. Also, the aggregation suppression score in [7] worked out at 0.43. Further, the parasite load remaining in assay [8] was 13.1% (inactive) and 0.105% (inactive). In addition, the viability in [8] is 72.1% and 76.8%. Moreover, the red/green cell ratio (normalised) in assay [9] is 1.01 (inactive). The normalised cell number in assay [9] (setting [13]) turned out to be 1.08; in assay [9] (setting [14]), 1.09. Further, the fold change in assay [10] (setting [15]) is 0.912 (inactive); in [10] (setting [16]), 1.72. Besides, the values for the cell count in assay [10] (setting [17]) and in assay [10] (setting [18]) were 7140 and 7840, respectively.
In the case of `CC12CCC3C(=CCc4cc(O)ccc43)C1CCC2=O` (configuration not stated), the inhibition in assay [1] is -18.1%. In [2], this compound returned a score of 0.86. For the same compound, in assay [3], the rescue above control came out at 0.8. In addition, the cytochrome c release ratio in assay [4] is 0.66. Also, the inhibition of aggregation in assay [5] was 84.7%. The glutamate uptake change in assay [6] worked out at 1.39%. This compound also came in with an aggregation suppression score in [7] of 0.518. Further, the parasite load remaining in assay [8] was 112% (inactive) and 14% (inactive). Further, the viability in assay [8] is 72.6% and 110%. Besides, the red/green cell ratio (normalised) in assay [9] is 1.28 (inactive). Also, the normalised cell number is 1.14 in [9] (setting [13]) and 1.45 in assay [9] (setting [14]). Also, the fold change in assay [10] (setting [15]) is 0.897 (inactive); in assay [10] (setting [16]), 0.851. Besides, the figures for the cell count in assay [10] (setting [17]) and in assay [10] (setting [18]) were 11100 and 12400, respectively.
`C[C@@H]1CC2C3C[C@H](F)C4=CC(=O)C=C[C@]4(C)[C@@]3(F)[C@@H](O)C[C@]2(C)[C@@]1(O)C(=O)CO` (some centres not stated): in assay [1], the inhibition turned out to be 14.1%. Also, the score in [2] turned out to be 1.53. Moreover, in [3], the rescue above control was determined as 11.3. Further, the cytochrome c release ratio in assay [4] came to 1.19. This compound showed an inhibition of aggregation in assay [5] of 57.7%. Moreover, the glutamate uptake change in [6] was 16.9%. Moreover, the inclusion score in [12] was determined as 2. The aggregation suppression score in assay [7] was 0.927. The parasite load remaining in assay [8] was 21.3% (inactive). In addition, in [8], the viability was 92.2%. In addition, in assay [9], the red/green cell ratio (normalised) was 1.15 (inactive). Further, the normalised cell number in [9] (setting [13]) was found to be 1.15; in [9] (setting [14]), 1.33. For the same compound, the fold change is 0.92 (inactive) in [10] (setting [15]) and 1.86 in assay [10] (setting [16]). Besides, the cell count in assay [10] (setting [17]) turned out to be 7830; in assay [10] (setting [18]), 8520.
Take `C#C[C@]1(O)CCC2C3CCC4=CC(=O)CC[C@@H]4C3CC[C@@]21CC` (some centres not stated): the inhibition in assay [1] was 13.1%. Moreover, in assay [2], the score was determined as 1.25. The same compound came in with a rescue above control in assay [3] of 7. The cytochrome c release ratio in assay [4] worked out at 0.87. This compound registered an inhibition of aggregation in assay [5] of 11.1%. Further, in assay [6], the glutamate uptake change is -5.94%. In [12], the inclusion score was 2. Besides, the aggregation suppression score in assay [7] worked out at 1.03. In addition, the parasite load remaining in assay [8] is 86.4% (inactive) and 40.3% (inactive). The viability in [8] is 65.9% and 90.1%. The red/green cell ratio (normalised) in [9] was 1.08 (inactive). Moreover, the normalised cell number in assay [9] (setting [13]) was determined as 0.78; in assay [9] (setting [14]) it was 0.84. For the same compound, the fold change in assay [10] (setting [15]) was 0.867 (inactive); in assay [10] (setting [16]) it was 2.88. Moreover, the cell count in assay [10] (setting [17]) amounted to 10400; in assay [10] (setting [18]) it was 12000.
